# Only some compounds are listed: those with a hit (about 2.5% of all), similar ones and a draw of the others.
# V-ATPase pHluor = regulators of yeast V-ATPase proton pumping, primary screen, pHLuorin cytosolic pH fluorescence; S. cerevisiae; AID 504577, 2011; response, % at 10 µM; hit rate 0.37% among 350,000; in the data active = response mostly above about 7.3%, no sharp cut-off; inactive = mostly below about 5.4%; also: actives read high
# ATG4B inh = ATG4B protease inhibitors, primary screen, biochemical, fluorescence, uHTS. Cysteine protease ATG4B (Homo sapiens), Q9Y4P1. ATG4B cleavage of LC3-PLA2, NBD-HPC fluorescence, 1 h. inhibition, % at 8.33 µM. hit rate 0.51% among 340,000. AID 504462, 2011; in the data active = inhibition above about 40%
# Target sequence (Q9Y4P1 whole entry, looked up): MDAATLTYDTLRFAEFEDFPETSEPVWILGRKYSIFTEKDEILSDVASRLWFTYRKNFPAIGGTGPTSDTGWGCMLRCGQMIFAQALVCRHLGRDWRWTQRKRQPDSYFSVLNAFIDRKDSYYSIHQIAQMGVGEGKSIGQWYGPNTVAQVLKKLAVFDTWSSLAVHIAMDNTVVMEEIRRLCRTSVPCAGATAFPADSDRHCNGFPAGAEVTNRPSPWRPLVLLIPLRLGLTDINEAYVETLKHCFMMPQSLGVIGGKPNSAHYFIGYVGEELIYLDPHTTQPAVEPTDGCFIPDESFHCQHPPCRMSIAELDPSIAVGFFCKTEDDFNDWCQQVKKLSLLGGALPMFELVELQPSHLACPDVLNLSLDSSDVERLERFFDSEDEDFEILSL
# Efflux pump inh = inhibitors of Candida efflux pumps in yeast, primary screen, S. cerevisiae, Nile Red, multiplex; hit rate 0.44% among 330,000; inhibition, % at 10 µM; S. cerevisiae Candida pump triplex;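 active = plate passing quality check with inhibition over a set limit, or well fluorescence over plate mean plus 4 SD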;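 also: Nile Red retained in pooled yeast measured as flow cytometry median fluorescence; 0% = buffer negative control and 100% = Enniatin B positive control; higher means more Nile Red kept so more efflux inhibition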
# AI-2 QS modul = Vibrio harveyi AI-2 quorum sensing modulators, primary screen, JMH597 strain, luminescence/OD600 ratio; activity change, % at 7.5 µM; Vibrio harveyi JMH597 AI-2 luminescence/OD600 ratio, 9 h; hits give low values; strain lacks LuxN and CqsS sensors; 0 = neutral-control median; hit rate 0.4% among 300,000; in the data active = activity change below about -75%, passing the limit was not always enough;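 also: luminescence divided by OD600 gain over 9 h not by final OD600 alone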
# SUMO Mot1 rescue = yeast Mot1-301 growth rescue at high temperature, primary screen, SUMOylation pathway inhibitor project, S. cerevisiae, ATP luminescence, 38.5C | S. cerevisiae Mot1-301 growth rescue; percent above DMSO median, 100 means doubled | growth rescue, % at 18.8 µM | hit rate 1% among 320,000 | AID 2716, 2010;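 active = every valid replicate shows activation above 250% relative to neutral control wells; inactive = the rest, any valid replicate at or below 250%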;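 also: OY570 slx delta 5 strain wells were the positive control but not used for scaling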
# Yeast cmpd fluor = flagged as fluorescent in efflux inhibitor counter-screen. AID 588517. S. cerevisiae AD/pABC3, compound fluorescence, flow cytometry. shares compounds with Efflux pump inh. fluorescence ratio to DMSO, % at 10 µM. hit rate 4% among 1,700;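 active = fluorescence ratio to DMSO above its plate's cutoff, the plate mean ratio plus 5 SD, cut at about 210% in these data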;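 also: unstained yeast with no Nile Red so the signal is compound autofluorescence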
# CaMdr1 efflux inh = inhibitors of Candida albicans Mdr1 efflux, confirmation, flow cytometry, singleplex, Cherry Pick1 set | shares compounds with Efflux pump inh | S. cerevisiae AD/CaMDR1, Nile Red efflux | inhibition, % at 10 µM | hit rate 1% among 1,700; in the data active = inhibition above about 26%;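 also: 0% = DMSO vehicle and 100% = reference inhibitor; higher means more Nile Red retained so more efflux inhibition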
# Cdr2 pump inh = inhibitors of Candida albicans Cdr2 efflux pump, confirmation, S. cerevisiae AD/CaCDR2, flow cytometry, cherry pick 1, singleplex; shares compounds with Efflux pump inh; Nile Red retention; Nile Red retention ratio vs DMSO, % at 10 µM; hit rate 4% among 1,700; AID 588520, 2011; in the data active = Nile Red retention ratio vs DMSO above about 190%;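 also: higher ratio means more blocking of Cdr2 efflux of the dye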
# CaCdr1 efflux inh = inhibitors of Candida albicans Cdr1 efflux pump, confirmation, S. cerevisiae AD/CaCDR1, flow cytometry, cherry pick 1, singleplex. shares compounds with Efflux pump inh. Nile Red efflux. inhibition, % at 10 µM. hit rate 1% among 1,700;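 active = inhibition above the screen-wide mean plus twice its standard deviation, cut at about 32% in these data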
# * marks the source's active call; other numbers are inactive results; nt = not tested or not shown.
SMILES,V-ATPase pHluor,ATG4B inh,Efflux pump inh,AI-2 QS modul,SUMO Mot1 rescue,Yeast cmpd fluor,CaMdr1 efflux inh,Cdr2 pump inh,CaCdr1 efflux inh
CCCCn1c(=O)c(-c2ccccc2)c(O)c2ccccc21,-4,2,0,3,-3,nt,nt,nt,nt
Cc1ccc(C(C(=O)NC2CCCC2)N(Cc2ccco2)C(=O)CCC(=O)Nc2cc(C)on2)cc1 (configuration not stated),0,-17,0,6,26,87,0,95,0
O=C(/C=C/c1ccccc1Cl)NCCc1ccccc1,4,7,3.3*,-34,6,102,0,112,0
O=C(CSc1nc2ccc(Cl)cc2[nH]1)N1CCN(C(=O)c2ccco2)CC1,7,-3,14*,19,-13,101,0,89,0
COc1ccc2c(c1)CC/C(=C/c1ccco1)C2=O,-4,-3,20*,15,25,103,0,97,0
O=C(COC(=O)c1ccc(Cl)nc1)Nc1c(Cl)cccc1C(F)(F)F,-1,4,0.5*,41,-27,92,0,89,0
COCO/C=C(\NC(C)=O)c1ccccc1,2,-1,1.0*,nt,-11,115,0,104,0
O=C(COC(=O)c1cccc(Cl)c1)NCCN1C(=O)CSC1=O,16*,0,0,20,216,96,0,90,0
Cc1ccsc1-c1nc(C(N)=O)c2[nH]c(=O)n(-c3ccc(Cl)cc3)c2n1,1,-1,0,24,2,84,0,104,0
Cc1ccccc1Cn1c(=O)n(Cc2ccco2)c(=O)c2ccccc21,3,3,0,9,5,nt,nt,nt,nt
COc1cc([N+](=O)[O-])ccc1NC(=O)NN1CCN(C)CC1,-1,-4,5.3*,24,-4,84,0,93,0
Cc1ccc(N2CCC(N3CCN(C)C(CCO)C3)CC2)cc1 (configuration not stated),1,0,0,5,-10,nt,nt,nt,nt
O=C(Cn1c2ccc(F)cc2c2nc3n(c(=O)c21)CCS3)Nc1ccccc1F,nt,nt,0.4*,6,-1,480*,1,120,1
CC(C)Oc1ccc(-c2cc(C(=O)NCCN3CCOCC3)c3ccccc3n2)cc1,-3,-6,0,2,0,96,0,103,0
Cc1c(/C=N/O)c2ccccn2c1C(=O)c1ccc(F)cc1,3,1,1.7*,21,10,96,0,96,0
CCn1c(/C=C/c2ccc(O)c(O)c2)nc2ccccc2c1=O,6,4,1.0*,15,280,144,2,105,2
CCOc1ccc(C2Nc3ccc4ccccc4c3-c3c2c(=O)oc2ccccc32)cc1 (configuration not stated),-2,-10,0.6*,7,-10,118,0,107,1
Cc1ccc(C2NC(=O)CCC2[N+](=O)[O-])cc1 (configuration not stated),-1,-7,0,-1,-6,nt,nt,nt,nt
O=C(N/N=C1\CCc2ccccc21)c1ccccc1O,3,0,0,31,-11,nt,nt,nt,nt
CN(CC(=O)Nc1ccc(Cl)c(C(F)(F)F)c1)C(=O)c1ccc2c(c1)NC(=O)CS2,6,-15,0,nt,-15,nt,nt,nt,nt
COc1ccc(/C(O)=C2\C(=O)C(=O)N(CCN(C)C)C2c2cccc(OC)c2OC)cc1 (configuration not stated),3,-2,6.5*,20,-8,101,0,98,0
CC(Sc1nnc(-c2cccnc2)o1)C(=O)NC1CCCCC1 (configuration not stated),-2,2,0,nt,2,nt,nt,nt,nt
COc1ccc(CNC(=O)c2cc3c(=O)n4ccccc4nc3n(Cc3cccnc3)c2=N)cc1,-3,-16,0.9*,25,-20,96,0,105,0
COc1ccc(/C=C2\SC(=O)N(CC(=O)NC3CCS(=O)(=O)C3)C2=O)cc1 (configuration not stated),2,12,0,10,-6,nt,nt,nt,nt
Cc1cccc(OCC(=O)Nc2cc(C)c(C)cc2O)c1,-1,2,0,-16,5,nt,nt,nt,nt
SMILES,V-ATPase pHluor,ATG4B inh,Efflux pump inh,AI-2 QS modul,SUMO Mot1 rescue,Yeast cmpd fluor,CaMdr1 efflux inh,Cdr2 pump inh,CaCdr1 efflux inh
Clc1ccc(-n2c(SCc3nc4ccccc4[nH]3)nnc2-c2ccncc2)cc1,0,-9,0,44,4,nt,nt,nt,nt
COc1ccc(S(=O)(=O)N2CCOC2CNC(=O)C(=O)NCc2ccc(F)cc2)cc1OC (configuration not stated),-1,-1,0,11,-2,108,0,93,0
O=C(NC(=Nc1nc2ccccc2o1)NC(=O)c1ccccc1)c1ccccc1,-1,6,1.2*,10,-17,102,0,127,1
Cc1ccc(Nc2nc(Oc3ccc(OCc4ccccc4)nn3)nc(N3CCOCC3)n2)cc1,-10,4,0.7*,36,-6,108,0,110,0
CCn1c(C)nc2cc(C(=O)NN=Cc3ccc([N+](=O)[O-])cc3)ccc21,2,-2,0,nt,-1,nt,nt,nt,nt
CC(=O)c1ccc(NC(=O)c2ccc(NC(=O)c3ccco3)cc2)cc1,0,1,6.2*,41,74,92,0,106,0
COc1ccccc1N1CC(C(=O)OCC(=O)Nc2c(C)cccc2C)CC1=O (configuration not stated),7,-3,0,nt,5,nt,nt,nt,nt
C/C(=N\NC(=O)c1cccc(Cl)c1)C1C(=O)c2ccccc2C1=O,-3,26,13*,10,-3,92,0,101,0
COc1cc(/C=N/Nc2ccc(C(=O)O)cc2)cc(OC)c1OC,6,2,0,17,-3,nt,nt,nt,nt
O=S(=O)(Nc1nc2ccccc2nc1NCc1ccco1)c1ccccc1,12,-11,0,25,-9,nt,nt,nt,nt
O=C(COC(=O)c1ccc(Cl)nc1)NC(=O)c1ccccc1,-3,-4,0.6*,6,-20,110,0,112,0

# Compound activity deposited in PubChem BioAssay by several laboratories.
